According to PubChem BioAssay AID1159580 (chemical genetic matrix, 2015):
Screen size: about 5,500 compounds; about 2,000 (36%) were called active. Another 18% or so got no clear call; they are omitted. Rule as the data show it: active = normalized growth mostly below about 0.91 (no sharp cut-off); inconclusive = no clear call, values can overlap the other calls; inactive = mostly above about 0.92. The list shows a part of the results.

Assay: chemical genetic growth profiling, strain panel (AID 1159580);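 also: tested at 20 µM; growth read once vehicle control cultures reached saturation at 30 °C; 1 = growth at the plate median or of vehicle wells; lower values mean less growth of the strain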
Settings: S. cerevisiae deletion strains, growth OD
[1] = locus YAL040C, strain CLN3, active compounds read low
[2] = locus YER002W, strain NOP16, active compounds read low
[3] = locus YGR078C, strain PAC10, active compounds read low
[4] = locus YNL175C, strain NOP13, active compounds read low
[5] = locus YNL197C, strain WHI3, active compounds read low
[6] = locus YNL224C, strain SQS1, active compounds read low
[7] = locus YOR083W, strain WHI5 (second series), active compounds read low
[8] = locus YPL241C, strain CIN2, active compounds read low

Measured: normalized growth

NC(=O)C(=O)O
inactive: locus YAL013W, strain DEP1, active compounds read low 1.01 | [1] 1 | locus YCL061C, strain MRC1 (second series), active compounds read low 1 | locus YDR150W, strain NUM1, active compounds read low 1 | locus YDR363W, strain ESC2, active compounds read low 1.02 | [2] 0.999 | [3] 0.994 | locus YMR307W, strain GAS1, active compounds read low 1 | [4] 1.01 | [5] 1 | [6] 1.01 | [7] 1.02 | locus YPL055C, strain LGE1, active compounds read low 1.01 | [8] 0.997

CC(N)=O
inactive: [1] 0.973 | [2] 0.992 | [3] 1 | locus YGR229C, strain SMI1, active compounds read low 1.01 | locus YJR075W, strain HOC1, active compounds read low 0.991 | locus YNL128W, strain TEP1, active compounds read low 0.997 | [4] 0.992 | [5] 1 | [6] 1.04 | [7] 1 | [8] 0.975
